# IL-1B inflam inh – inhibitors of inflammasome signaling (IL-1 beta secretion). THP-1 LPS/ATP IL-1B secretion, AlphaLISA, 16 h; active compounds read low. activity change, % at 57.5 µM. 360,000 compounds, 4.7% hits; in the data active means activity change below about -50%; inconclusive means mostly about -30% to -49%
#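 THP-1 cells pretreated 1 hr with compounds (up to 57.5 uM final), then stimulated with LPS (250 ng/mL final) plus ATP (1.25 mM final); secreted IL-1B measured by AlphaLISA after 16 hr, decreased signal indicating inhibition.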
# DT40 TDP1 CPT – DT40-hTDP1 cell growth loss with CPT; chicken DT40 Tdp1-/-;hTDP1 cells + 20 nM CPT, ATP luminescence, 48 h; Potency, µM (highest dose often 46.2 µM), for the others: at the highest dose activity change, negative = growth inhibition, hits mostly inhibitors; 420,000 compounds, 12% hits; further: potency means the concentration at half of the fitted maximal effect; nearly all actives have a fitted effect of over 55% in size
#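 Chicken DT40 Tdp1-/- cells complemented with human TDP1, 400 cells/well, exposed to compounds plus 20 nM camptothecin for at least 48 h at 37 C; viability read as ATP content by CellTiter-Glo luminescence.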
# TDP1 cell noCPT – qHTS for Inhibitors of human tyrosyl-DNA phosphodiesterase 1 (TDP1): qHTS in cells in absence of CPT; AID 686978, 2013; Potency, µM (highest dose often 46.2 µM), for the others: top-dose activity change, negative = growth inhibition, actives largely listed as inhibitors; DT40 Tdp1-/- hTDP1 cells, no CPT, ATP luminescence, 48 h; 420,000 compounds, 15% hits; further: potency means the concentration at half of the fitted maximal effect; nearly all actives have a fitted effect of over 55% in size
#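 Readout: luminescence from CellTiter-Glo after 30 min in the dark at RT. Cells: DT40 Tdp1-/- with stable hTDP1, 400/well. Exposure: compounds alone, ≥48 hr, 37 °C.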
# HT1080NT lethal – kills 2HG-producing HT-1080-NT fibrosarcoma cells; HT-1080-NT fibrosarcoma viability, CellTiter-Glo ATP luminescence, 48 h; Potency, µM (top dose mostly 46.1 µM), inactives show at the top dose activity, negative = less viability, usual class: cytotoxic; 360,000 compounds, 1.6% hits;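 further: NT is the 2HG producing partner of a matched IDH1 knockdown line; potency means the concentration at half of the fitted maximal effect; 0% = DMSO-treated cells and -100% = media-only wells without cells; nearly all actives have a fitted effect of over 55% in size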
#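 A 48-hour cytotoxicity screen used HT-1080-NT cells plated 2 hours before compound delivery. ATP-based CellTiter-Glo luminescence measured viability, normalized to DMSO and no-cell controls.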
# HT1080 IDH1KD tx – kills HT-1080 cells with IDH1 knockdown; HT-1080 IDH1 knockdown viability, ATP luminescence, 48 h; Potency, µM (titrated, usually from 46.1 µM), inactives show top-dose activity, negative = toxicity, usual class: cytotoxic; 360,000 compounds, 2% hits;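 further: potency means the concentration at half of the fitted maximal effect; 0% = DMSO wells and -100% = cell-free medium wells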
#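 Cytotoxicity counter-line: IDH1KD HT-1080, 48 h, CellTiter-Glo. Curves classed by r2, magnitude and activity.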
# An asterisk follows results filed as active; i = inactive; u = inconclusive; x = no result shown; [ ] = remark or other dose. The list is not random: actives were taken first. Their share in the collection is about 19%. Unless noted, the call rests on the fitted dose curve; in most records, active means well fitted curve in the direction sought with a large enough effect; inconclusive means small, poorly fitted or top-dose-only effect, or another doubt; inactive means no such curve, though single readings can be large; an effect the other way counts as inactive or inconclusive. Unless noted, on the % scale 0 is the no-effect control and ±100 the full control effect.
SMILES,IL-1B inflam inh,DT40 TDP1 CPT,TDP1 cell noCPT,HT1080NT lethal,HT1080 IDH1KD tx
Nc1nnc(SCC(=O)Nc2cccc(Cl)c2)s1,4,11%,7%,6%,8%
COc1ccc(/C=C\c2onc(C)c2S(=O)(=O)N2CCC(C(=O)Nc3cccc(OC)c3)CC2)cc1,x,15µM*,16µM*,x,x
COc1ccc(NC(=O)N(C)C[C@@H]2Oc3ccc(NC(=O)NC(C)C)cc3CC(=O)N([C@H](C)CO)C[C@@H]2C)cc1,-17,-21%,5%,12%,8%
COc1cc(C(=O)OCC(=O)Nc2sccc2C(N)=O)cc(OC)c1OC,78,4.6µM*,3.7µM*,u,7.3µM*
CCCCCCCCN1C(=O)[C@H](CC(=O)NCc2ccccc2)C[C@@]2(C(=O)OCC)CCC=C12,u,u,u,u,-28%
Cc1ccc(-c2nnc(Nc3cccc(Br)c3)c3ccccc23)cc1S(=O)(=O)N1CCN(C)CC1,x,13µM*,18µM*,x,x
Cc1ccc(S(=O)(=O)N(C(=O)c2ccncc2)c2ccc3oc4c(c3c2)CCCC4)cc1[N+](=O)[O-],9,-2%,-8%,1%,1%
CC(O)c1cccc(NC2=CC(=O)CC(C)(C)C2)c1 (stereo not given),-2,-7%,-7%,0%[9.24 µM],-12%
COc1ccc(CCN2C(=O)C3C4CCC(C4=C(C)C)C3C2=O)cc1OC (stereo not given),2,u,8.2µM*,1%,-3%
Cc1ccc(-n2[nH]c(C)c(C=Nc3ccc(C)cn3)c2=O)cc1,20,9.2µM*,16µM*,7.9µM*,0%
COc1ccc(CCNCc2ccc(-c3ccccc3)cc2)cc1OC,-90*,u,23µM*,23µM*,23µM*
COc1ccc(-c2nc3c4ccccc4ccn3c2CN2CCOCC2)cc1OC,u,15µM*,u,-14%,6%
N=c1c2c(-c3ccccc3)c(-c3ccccc3)oc2ncn1CCCN1CCOCC1,u,21µM*,18µM*,-30%,-22%
COc1ccc(-c2nn(-c3ccccc3)cc2/C=N/NC(=O)c2ccc(Br)o2)cc1,-12,21µM*,21µM*,-15%,-30%
CCOc1ccc(-c2cccc(NC(=O)c3ccc(Br)o3)c2)nn1,-11,-24%,u,-13%,0%
O=c1[nH]c(SCc2cccc(Cl)c2)nc2c1CCC2,x,-29%,-19%,x,x
COc1ccccc1N1CCN(C(=O)CCC(=O)N2CCN(c3ccc(F)cc3)CC2)CC1,65,-30%,u,0%,1%
Cc1cccc(C)c1NC(=O)Cn1c(=O)n(Cc2ccccc2)c(=O)c2c(C)c(C(=O)N(C)C)sc21,x,16µM*,u,x,x
N#C/C(=C/c1ccc(-c2ccc([N+](=O)[O-])cc2)o1)c1nnc(N2CCOCC2)n1-c1ccccc1,-7,u,u,0%,0%
CCOC(=O)Cc1nnc2c(Nc3ccccc3F)nc3nonc3n12,8,23µM*,23µM*,u,u
C#CCNC(=O)C[C@@H]1C[C@@]2(C(=O)OCC)CCC=C2N(Cc2cccc3ccccc23)C1=O,-9,u,16µM*,-2%,5%
CCc1cccc(CC)c1N(COC)C(=O)Cn1c(CO)nc2ccccc21,1,u,u,4%,9%
CCOC(=O)C1CCCN(C(=O)COc2ccc(C(C)(C)C)cc2)CC1 (stereo not given),0,21µM*,15µM*,-3%,-3%
COc1ccc2c(c1)CCc1cnc(-n3ncc(C(=O)NCCCc4ccncc4)c3C)nc1-2,x,-2%[9.04 µM],18µM*,x,x
COc1ccc(NC(=O)COC(=O)c2cccc(S(=O)(=O)N(C)C)c2)cc1,6,2%,10%,20%,11%
COc1ccccc1CNC(=O)c1cnn(-c2nccc(-c3cccs3)n2)c1C,x,18µM*,u,x,x
Cc1ccc(OCCCn2c(=O)sc3ccccc32)cc1,37,-3%,-15%,-3%,-1%
CC(C)N1CCN(CC2COc3ccccc3O2)CC1 (stereo not given),-4,0%,-9%,-5%,6%

# Compound activity: PubChem, National Center for Advancing Translational Sciences (NCATS)
